A selection: hits, their analogues and other compounds. The true share with any hit is near 18%.
DT40 TDP1 no CPT: qHTS for Inhibitors of human tyrosyl-DNA phosphodiesterase 1 (TDP1): qHTS in cells in absence of CPT | Potency, µM (highest dose often 46.2 µM), without a hit: at the top dose activity change, negative = growth inhibition, actives largely listed as inhibitors | AID 686978, 2013 | DT40 Tdp1-/- hTDP1 cells, no CPT, ATP luminescence, 48 h | 420,000 compounds, 15% hits; note: potency is the fitted concentration of half-maximal effect; nearly all actives have a fitted effect of over 55% in size
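Camptothecin absent (DMSO only). Human TDP1-complemented DT40 knockout cells, 400 cells/well, 37 °C for minimum 48 hr; ATP measured via CellTiter-Glo, 30 min dark incubation, luminescence.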
Six1-Eya2 inh: inhibitors of human Six1/Eya2 interaction | Q15475+O00167 | AlphaScreen GST-Six1/His-Eya2 binding, biochemical; hits give low values | activity change, % (test concentration not listed) | 360,000 compounds, 0.56% hits; in the data active = activity change below about -65%; inconclusive = mostly about -30% to -63%
Target sequence (O00167 whole entry, looked up): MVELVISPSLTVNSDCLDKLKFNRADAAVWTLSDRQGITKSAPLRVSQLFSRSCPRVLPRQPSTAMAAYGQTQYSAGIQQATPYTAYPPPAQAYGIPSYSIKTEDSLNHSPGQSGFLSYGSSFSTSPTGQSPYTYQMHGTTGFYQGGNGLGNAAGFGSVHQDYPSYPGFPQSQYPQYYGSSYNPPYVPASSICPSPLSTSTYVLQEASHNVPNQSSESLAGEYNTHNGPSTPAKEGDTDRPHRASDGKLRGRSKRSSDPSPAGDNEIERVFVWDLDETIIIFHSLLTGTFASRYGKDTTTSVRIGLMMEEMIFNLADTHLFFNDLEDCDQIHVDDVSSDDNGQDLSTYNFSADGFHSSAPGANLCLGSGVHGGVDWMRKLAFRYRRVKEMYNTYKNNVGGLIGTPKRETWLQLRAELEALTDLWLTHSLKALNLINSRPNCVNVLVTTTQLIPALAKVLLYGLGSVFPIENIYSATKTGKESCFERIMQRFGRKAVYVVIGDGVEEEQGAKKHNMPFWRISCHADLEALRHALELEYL
Target sequence (Q15475 whole entry, looked up): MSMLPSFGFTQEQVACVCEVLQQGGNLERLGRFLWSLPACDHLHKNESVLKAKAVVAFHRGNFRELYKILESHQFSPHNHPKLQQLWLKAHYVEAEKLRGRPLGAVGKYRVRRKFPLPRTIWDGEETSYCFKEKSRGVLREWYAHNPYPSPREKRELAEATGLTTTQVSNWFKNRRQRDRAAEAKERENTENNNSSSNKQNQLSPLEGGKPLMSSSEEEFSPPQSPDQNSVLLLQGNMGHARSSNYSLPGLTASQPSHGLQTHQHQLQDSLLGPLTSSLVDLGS
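Six1/Eya2 binding was read as AlphaScreen signal after compounds were pinned into GST-Six1 plus His-tagged Eya2 (5X stock 250/500 nM) in pH 8.0 Tris/NaCl/TCEP buffer, beads added, then incubated 1 h, 37 C, dark.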
TDP1 inh: inhibitors of human tyrosyl-DNA phosphodiesterase TDP1. Q9NUW8. recombinant TDP1, AlphaScreen DNA substrate cleavage. Potency, µM (top dose mostly 130 µM), for the others: at the top dose activity change, negative = inhibition, actives largely listed as inhibitors. 350,000 compounds, 0.28% hits. AID 485290; note: potency is the fitted concentration of half-maximal effect; nearly all actives have a fitted effect of over 40% in size
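AlphaScreen read-out: signal falls as enzyme removes the 3' tyrosine-FITC from a 5'-biotinylated DNA oligo (15 nM, 5 min, RT). Enzyme was E. coli-made recombinant Tdp1 at 1 nM, exposed to compound for 15 min beforehand; beads 10 ug/ml, 10 min.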
DT40 TDP1 CPT: DT40-hTDP1 cell growth loss with CPT; chicken DT40 Tdp1-/-;hTDP1 cells + 20 nM CPT, ATP luminescence, 48 h; 420,000 compounds, 12% hits; AID 686979; Potency, µM (series often up to 46.2 µM), for inactives: at the highest dose activity change, negative = growth inhibition, usual class: inhibitors; note: potency is the fitted concentration of half-maximal effect; nearly all actives have a fitted effect of over 55% in size
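Chicken DT40 Tdp1-/- cells complemented with human TDP1, 400 cells/well, exposed to compounds plus 20 nM camptothecin for at least 48 h at 37 C; viability read as ATP content by CellTiter-Glo luminescence.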
CtBP-E1A inh: CtBP/E1A binding inhibition; AlphaScreen GST-E1A/His-CtBP binding, 1536-well; hits give low values; activity change, % (concentration not given with the values); 340,000 compounds, 0.49% hits; AID 651724; in the data active = activity change below about -65%; inconclusive = mostly about -30% to -63%
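In 5 uL wells, 23 nL compound meets equimolar GST-E1A and His-CtBP (5X stock 125 nM each) for 2 h, 37 °C. Beads (5X, 50 ug/mL) then 1 h, 37 °C, dark.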
IL-1B inflam inh: inflammasome signaling inhibition, IL-1 beta readout; 360,000 compounds, 4.7% hits; AID 743279; activity change, % at 57.5 µM; THP-1 LPS/ATP IL-1B secretion, AlphaLISA, 16 h; hits give low values; in the data active = activity change below about -50%; inconclusive = mostly about -30% to -49%
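Secreted IL-1B measured by AlphaLISA bead assay after 16 h compound exposure of THP-1 cells; compounds (final up to 57.5 uM) added 1 h before LPS (250 ng/mL) and ATP (1.25 mM) stimulation; lower signal means less secretion.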
* hit, by the source's call; i = inactive; ? = inconclusive; · = no result shown; [ ] = another dose, or the depositor's remark. Unless noted, calls come from the whole dose curve; as a rule, active = well fitted curve in the direction sought with a large enough effect; inconclusive = small, poorly fitted or top-dose-only effect, or another doubt; inactive = no such curve, though single readings can be large; an effect the other way counts as inactive or inconclusive. % is set by controls: 0 for no effect and ±100 for the full control effect.

SMILES | DT40 TDP1 no CPT | Six1-Eya2 inh | TDP1 inh | DT40 TDP1 CPT | CtBP-E1A inh | IL-1B inflam inh
CCCC(=O)N(CCN1CCOCC1)c1nc2c(C)ccc(C)c2s1 | -22% | -3 | 6% | -25% | -3 | 3
CC1(C)Cc2c(sc3c2c(N)nc(=S)n3Cc2ccc(Br)cc2)CO1 | -11% | 3 | · | 11% | 3 | ·
C=CCn1cn[nH]c1=S | 0% | -2 | 5% | 5.2µM* | -1 | 26
COc1ccc(CCNC(=O)CCc2c(C)c3cc4c(C)coc4c(C)c3oc2=O)cc1OC | 8.2µM* | · | 2% | 21µM* | · | ·
Cc1c(C(=O)NC2CCCc3ccccc32)oc2ccc(S(=O)(=O)N3CCCCC3)cc12 (stereo not drawn) | ? | 20 | -1% | 0.26µM* | 7 | 23
O=C(c1ccccc1)c1ccccc1N1C(=O)C=CC1=O | 1.6µM* | -13 | 10% | 0.73µM* | -20 | -98*
O=C(NNC(=O)c1cc(-c2ccc(Cl)c(Cl)c2)nc2ccccc12)Nc1ccccc1 | ? | -6 | 7% | 15µM* | 0 | ?
Cc1cc(C)n(C(=O)Cn2nc([N+](=O)[O-])cc2C)n1 | 6% | 5 | 2% | 1% | -1 | 26
COc1ccccc1CC(=O)NNS(=O)(=O)c1cccc([N+](=O)[O-])c1 | -1% | 0 | · | 16% | 0 | 2
CC[n+]1c(C)n(C)c2cc(S(=O)(=O)N(C)C)ccc21 | 0% | 6 | 0% | 15% | 9 | -1
CC(=O)NCCNC(=O)C1Cc2c(-c3ccccc3)ccnc2O1 (stereo not drawn) | -7% | 5 | · | -18% | 2 | 9
Cc1cc(C)cc(NC(=O)COC(=O)CCCNC(=O)c2ccc(Cl)cc2)c1 | -19% | -13 | -3% | -14% | -24 | -1
CC(=O)c1ccccc1NC(=O)COc1ccc(N(C)S(=O)(=O)c2ccc(C)c(C)c2)cc1 | 12µM* | 0 | 0% | 21µM* | -22 | 47
CCSc1oc(-c2ccccc2)nc1S(=O)(=O)c1ccccc1 | -15% | 1 | 5% | -29% | 1 | -6
C#CCSc1nnc(-c2ccccc2)c(=O)[nH]1 | -9% | 2 | 4% | -9% | 5 | -6
S=C(NCCc1ccccc1)N1CCN(C(c2ccccc2)c2ccccc2)CC1 | 16µM* | 7 | 1% | 12µM* | 11 | -2
CSc1cccc(NC(=O)C(C)Sc2ccc(C)cc2)c1 (stereo not drawn) | -14% | 10 | -6% | -7% | 2 | 34
O=C(N[C@H]1C/C=C\C[C@@H](CC(=O)N(CCO)Cc2ccccc2)C(=O)N2CCC[C@@H]2COC1=O)OCC1c2ccccc2-c2ccccc21 | 6.5µM* | 4 | -8% | 8.2µM* | 7 | 48
CCOC(=O)C1CCN(C(=O)c2cccc(S(=O)(=O)N3CCCc4ccccc43)c2)CC1 | 23µM* | -15 | · | ? | 0 | -7
Cc1ccc(Cl)cc1NC(=O)COC(=O)CC(C)(C)CC1=NS(=O)(=O)c2ccccc2N1 | 26µM* | · | 1% | 18µM* | · | ·
Cc1ccc(S(=O)(=O)N(C)CCCC(=O)Nc2ccncc2)cc1 | 13µM* | 5 | 1% | 10µM* | -3 | 36
COC(=O)c1ccc(Oc2nc3c(c(=O)n(C)c(=O)n3C)n2CCC(C)C)cc1 | 23µM* | 0 | 2% | ? | 0 | 2
COc1ccccc1NC(=O)C(=O)NCCC1CCCCN1S(=O)(=O)c1ccc(F)cc1 (stereo not drawn) | 18µM* | -10 | 6% | 15µM* | 0 | -24
CC1CN(c2cnn(C(C)C)c(=O)c2Cl)CC(C)O1 (stereo not drawn) | -1% | -16 | · | -10% | -8 | -17
C[C@H](CO)N1C[C@H](C)[C@@H](CN(C)C(=O)Nc2ccccc2)Oc2ccc(NC(=O)Nc3ccc4c(c3)OCO4)cc2C1=O | -12% | ? | 3% | 0% | -65* | -2
SMILES | DT40 TDP1 no CPT | Six1-Eya2 inh | TDP1 inh | DT40 TDP1 CPT | CtBP-E1A inh | IL-1B inflam inh
CCNc1ncc2nc(-c3cn(C)c4ccccc34)c(=O)n(Cc3cccs3)c2n1 | -7% | · | · | -26% | · | ·
CCN(C(=S)Nc1ccc(OC(F)F)cc1)C1CCCCC1 | -23% | -6 | -5% | -1% | 9 | ?
Cc1c(C)n2c(SCC(=O)N3CCC(C)CC3)nnc2[nH]c1=O | -8% | 7 | · | -17% | 3 | 2
CCN1C/C(=C/c2cccc([N+](=O)[O-])c2)C(=O)/C(=C/c2cccc([N+](=O)[O-])c2)C1 | 0.73µM* | 14 | 6% | 0.58µM* | -1 | -106*
COC(=O)c1ccccc1NC(=O)Nc1nnc(N2CCC(C)CC2)s1 | -16% | 0 | 11% | -16% | 4 | 12
O=C(Nc1ccc2c(c1)OCCO2)C(c1ccccc1)n1c(=O)c(-c2cc3ccccc3[nH]2)nc2ccccc21 (stereo not drawn) | ? | 47 | · | ? | 16 | 17
O=C(CSc1ncccc1C(=O)O)NCCC1=CCCCC1 | -3% | 3 | -6% | -15% | 4 | -2
COc1ccc(OC)c(COC(=O)c2cc([N+](=O)[O-])ccc2N2CCOCC2)c1 | 4.1µM* | -23 | 3%[56.1 µM] | 7.3µM* | -5 | 44
COc1ccc(CCNS(=O)(=O)c2ccc3oc(C(=O)O)c(C)c3c2)cc1OC | 11% | -2 | 4%[56.1 µM] | 2% | 1 | 7
O=C(CSc1ncn[nH]1)N1N=C2/C(=C/c3ccccc3)CCCC2C1c1ccccc1 (stereo not drawn) | ? | -10 | 11% | ? | -11 | -13
CCN1CCN(C(=O)C(C)Sc2nnc3nc(C)cc(C)n23)CC1 (stereo not drawn) | 23% | 1 | 1% | 10% | -3 | -23
COc1ccc(Br)cc1-c1noc(-c2ccccc2F)n1 | 2% | 9 | 0% | -5% | 2 | 14
CCCCC(=O)OC1=C(C(=O)c2ccccc2)N(CCC)S(=O)(=O)c2ccccc21 | 2.9µM* | · | 2% | 3.3µM* | · | ·
CCOc1ccccc1-c1noc(CCCC(=O)NC2CCCCC2)n1 | -20% | 0 | 10%[0.0935 µM] | 0% | 16 | 34
Clc1ccc(/C=N/Nc2nnc(-c3ncc[nH]3)c3ccccc23)cc1 | 21µM* | -26 | 9% | ? | -21 | 22
Cc1cc(C)n(CC(=O)N/N=C/c2ccc([N+](=O)[O-])s2)n1 | ? | -16 | 3% | 23µM* | -12 | ?

Screens from PubChem BioAssay.
